APP transl inh – inhibitors of APP translation via 5'UTR reporter, primary screen, APP 5'UTR luciferase, SH-SY5Y cells; SH-SY5Y APP 5'UTR-luciferase reporter, luminescence; inhibition, % at 2 µM; 0.82% of 190,000 active; AID 1285, 2008;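 active = inhibition above a set limit, derived from the sample mean plus 3 SD, cut at about 45% in these data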
Ba/F3 V617F tox – reduced viability of JAK2V617F-dependent Ba/F3 cells, primary screen, JAK2V617F inhibitor project, cell-based, Ba/F3 EpoR-JAK2V617F, luminescence | inhibition, % at 5.6 µM | AID 1446, 2008 | ATP luminescence | 1.1% of 220,000 active;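 active = inhibition above the campaign mean plus 3 SD over all tested compounds, cut at about 24% in these data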;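 also: cytokine-independent growth of Ba/F3 cells driven by EpoR plus mutant JAK2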
BaF3 parental – parental Ba/F3 cell viability inhibition, counter-screen for JAK2V617F inhibitor project, murine pro-B, CellTiter-Glo luminescence; CellTiter-Glo ATP luminescence; inhibition, % at 5.6 µM; 1.1% of 220,000 active; AID 1486, 2009;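 active = inhibition above a per-campaign cutoff, the mean inhibition of all tested compounds plus 3 SD, cut at about 27% in these data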
IEC-6 tox-1 – cytotoxicity in IEC-6 intestinal epithelial cells, primary screen, cytotoxicity control for KLF5 inhibitor project, cell-based, luminescence; IEC-6 cytotoxicity, luminescence viability; inhibition, % at 5 µM; 0.78% of 290,000 active; AID 1825, 2009
KLF5 inh – KLF5 expression inhibitors, primary screen, DLD-1 cells, luminescence. DLD-1 KLF5 promoter-luciferase reporter. AID 1700, 2009. inhibition, % at 5 µM. 0.23% of 290,000 active;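 active = inhibition above a per-plate limit of that plate's mean compound inhibition plus 3 SD, cut at about 60% in these data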;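 also: higher means less KLF5 promoter-driven luciferase light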
KLF5 confirm – KLF5 expression inhibitors, confirmation, DLD-1 cells, luminescence. inhibition, % at 4 µM. shares compounds with KLF5 inh. DLD-1 KLF5 promoter firefly luciferase reporter. 79% of 610 active;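 active = inhibition above a set limit taken from the earlier primary screen, cut at about 63% in these data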
IEC-6 tox-2 – cytotoxicity in rat IEC-6 cells, cytotoxicity control for KLF5 inhibitor project, cell-based, luminescence, triplicate. shares compounds with KLF5 inh. 56% of 610 active. IEC-6 rat intestinal cells, viability luminescence. AID 1905, 2009. inhibition, % at 4 µM; in the data active = inhibition above about 23%;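 also: cells exposed to compounds for 48 hours before viability read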
IEC-6 tox confirm – cytotoxic compounds in IEC-6 epithelial cells, confirmation, cytotoxicity control, cell-based, luminescence. shares compounds with IEC-6 tox-1. IEC-6 rat intestinal epithelial viability. inhibition, % at 5 µM. 63% of 1,900 active
Each line names hits and unclear results; the compound was inactive in the other large screens (follow-up assays come after a bar, where shown). An excerpt weighted towards active compounds, which were near 1.8% of everything screened. Rule as the data show it, unless noted: active = inhibition above about 22%; inactive = the rest.

COc1nc(C)nc(NC(=O)NS(=O)(=O)c2ccc(C)cc2)n1	none
O=C(Cc1ccc(N2CCNC2=O)cc1)N1CCCC(Nc2cccc(F)c2)C1 (stereo not drawn)	IEC-6 tox-1 71.2, KLF5 inh 69.9 (no result: APP transl inh, Ba/F3 V617F tox, BaF3 parental) | KLF5 confirm 71.2 | IEC-6 tox-2 47.3 | IEC-6 tox confirm 56.2
COc1cc2c(cc1OC)C(C)N(C(=O)Nc1cc(C)cc(C)c1)CC2 (stereo not drawn)	IEC-6 tox-1 75.8, KLF5 inh 63.1 (no result: APP transl inh, Ba/F3 V617F tox, BaF3 parental) | KLF5 confirm 80.2 | IEC-6 tox-2 54.7 | IEC-6 tox confirm 55.4
O=C(Cc1ccc(N2CCNC2=O)cc1)N1CCCC(Nc2ccc(F)c(F)c2)C1 (stereo not drawn)	IEC-6 tox-1 48.5, KLF5 inh 67.1 (no result: APP transl inh, Ba/F3 V617F tox, BaF3 parental) | KLF5 confirm 69.3 | IEC-6 tox-2 61.6 | IEC-6 tox confirm 35.4
O=S(=O)(Nc1cc(Sc2ncn[nH]2)c(O)c2ccccc12)c1ccccc1	APP transl inh 75.8, Ba/F3 V617F tox 95.1, BaF3 parental 99.4, IEC-6 tox-1 85.1, KLF5 inh 68.0 | KLF5 confirm inactive | IEC-6 tox-2 inactive | IEC-6 tox confirm inactive
COc1ccc(NC(=O)Cc2ccccc2F)cn1	none
COc1ccc(NC(=O)/C(Cl)=C(/Cl)S(=O)Cc2ccccc2Cl)cn1 (stereo not drawn)	APP transl inh 94.2, Ba/F3 V617F tox 101.5, BaF3 parental 103.5, IEC-6 tox-1 102.3, KLF5 inh 106.9 | KLF5 confirm 110.5 | IEC-6 tox-2 62.8 | IEC-6 tox confirm 85.7
CSc1nc(N(C)NC(=O)c2ccc(Cl)cc2)c2ccccc2n1	APP transl inh 94.9, Ba/F3 V617F tox 79.9, BaF3 parental 78.4, IEC-6 tox-1 80.1, KLF5 inh 64.8 | KLF5 confirm 75.3 | IEC-6 tox-2 63.7 | IEC-6 tox confirm 62.6
C/C(N)=C(/C#N)C(=O)CSc1nc2scc(-c3ccccc3)c2c(=O)n1C	none
CSc1nc(N(C)NC(=O)c2ccccc2)c2ccccc2n1	APP transl inh 95.8, Ba/F3 V617F tox 69.5, BaF3 parental 69.0, IEC-6 tox-1 78.1, KLF5 inh 75.9 | KLF5 confirm 75.2 | IEC-6 tox-2 64.9 | IEC-6 tox confirm 55.3
Nc1[nH]n(-c2ccccc2)c(=O)c1N=Nc1ccc2c(c1)OCCO2	none
CC(C)N(C(=O)c1ccc2nc3c4ccccc4c4ccccc4c3nc2c1)C(C)C	none
CCC(=O)OCC(=O)N=c1sccn1Cc1ccc(C)cc1	none (no result: APP transl inh, Ba/F3 V617F tox, BaF3 parental)
Cc1ccc(C(=O)N/N=C/c2cc(Br)ccc2O)cn1	IEC-6 tox-1 83.6, KLF5 inh 82.9 (no result: APP transl inh, Ba/F3 V617F tox, BaF3 parental) | KLF5 confirm 86.7 | IEC-6 tox-2 inactive | IEC-6 tox confirm inactive
COC(=O)c1cccc(Nc2ncnc3ccc(C)cc23)c1	none
COC(=O)C(c1ccccc1)C(C(=O)OC)c1ccccc1 (stereo not drawn)	none (no result: APP transl inh, Ba/F3 V617F tox, BaF3 parental)
CCN1/C(=C/c2sc(-c3ccccc3C)c[n+]2C)Sc2ccccc21	Ba/F3 V617F tox 99.8, BaF3 parental 80.4, IEC-6 tox-1 34.5, KLF5 inh 63.1 | KLF5 confirm inactive | IEC-6 tox-2 inactive | IEC-6 tox confirm 38.5
COc1ccccc1C1=NOC(COc2ccc3c(C)cc(=O)oc3c2)C1 (stereo not drawn)	Ba/F3 V617F tox 75.4, BaF3 parental 78.2, IEC-6 tox-1 83.3, KLF5 inh 70.7 (no result: APP transl inh) | KLF5 confirm 81.3 | IEC-6 tox-2 60.6 | IEC-6 tox confirm 57.2
COc1cc2c(c(OC)c1OC)-c1ccc(OC)c(=O)cc1C(NC(C)=O)CC2 (stereo not drawn)	IEC-6 tox-1 94.2, KLF5 inh 71.5 (no result: APP transl inh, Ba/F3 V617F tox, BaF3 parental) | KLF5 confirm 87.8 | IEC-6 tox-2 82.3 | IEC-6 tox confirm 80.1
NS(=O)(=O)c1ccc2nc(NC(=O)Nc3ccc(F)cc3)sc2c1	none (no result: APP transl inh, Ba/F3 V617F tox, BaF3 parental)
CCCC(=O)N1CCN(c2ccc(NC(=O)c3ccc(Br)o3)cc2)CC1	none
COc1ccc(N/C=C/C(=O)c2cc(OC)c(OC)c(OC)c2)cc1	IEC-6 tox-1 81.0, KLF5 inh 67.9 (no result: APP transl inh, Ba/F3 V617F tox, BaF3 parental) | KLF5 confirm 72.7 | IEC-6 tox-2 57.3 | IEC-6 tox confirm 59.0
O=C(NCCCn1ccnc1)c1ccccc1Cl	none (no result: APP transl inh, Ba/F3 V617F tox, BaF3 parental)
CCOc1ccc(NC(=O)c2cc(OC)nc3ccccc23)cc1	IEC-6 tox-1 87.7, KLF5 inh 66.0 (no result: APP transl inh, Ba/F3 V617F tox, BaF3 parental) | KLF5 confirm 82.3 | IEC-6 tox-2 62.6 | IEC-6 tox confirm 53.1
COc1ccccc1-c1nnc2sc(-c3ccc(N(C)C)cc3)nn12	APP transl inh 96.8, Ba/F3 V617F tox 81.0, BaF3 parental 79.7, IEC-6 tox-1 90.8, KLF5 inh 72.1 | KLF5 confirm 90.8 | IEC-6 tox-2 72.0 | IEC-6 tox confirm 72.2
CCOc1ccc(/C=N/Nc2ccc(Cl)nn2)c(O)c1	IEC-6 tox-1 93.7, KLF5 inh 81.9 (no result: APP transl inh, Ba/F3 V617F tox, BaF3 parental) | KLF5 confirm inactive | IEC-6 tox-2 inactive | IEC-6 tox confirm inactive
CCCNC(=O)c1ccccc1NC(=O)CN(c1ccccc1)S(=O)(=O)N(C)C	none
CC[n+]1c(/C=C2\Sc3ccccc3N2C)ccc2cccc(C)c21	APP transl inh 51.9, Ba/F3 V617F tox 101.9, BaF3 parental 104.1, IEC-6 tox-1 70.7, KLF5 inh 68.3 | KLF5 confirm 114.9 | IEC-6 tox-2 55.5 | IEC-6 tox confirm 63.8
Cc1ccc(C(=O)c2ccc(O)cc2)cc1C	none
Cc1ccc(-c2ccc(=O)n(CC(=O)NCCC(C)C)n2)cc1	none (no result: APP transl inh, Ba/F3 V617F tox, BaF3 parental)
COc1ccc(C)cc1Nc1c2c(nc3ccccc13)CCC2	IEC-6 tox-1 88.4, KLF5 inh 62.1 (no result: APP transl inh, Ba/F3 V617F tox, BaF3 parental) | KLF5 confirm 87.0 | IEC-6 tox-2 70.2 | IEC-6 tox confirm 55.4
O=c1[nH]c(COc2ccccc2)nc2ccccc12	none (no result: APP transl inh, Ba/F3 V617F tox, BaF3 parental)
CC(=O)Nc1sc2c(c1-c1nc3ccccc3s1)CCN(C(C)C)C2	APP transl inh 69.8, Ba/F3 V617F tox 95.3, BaF3 parental 72.9, IEC-6 tox-1 99.4, KLF5 inh 61.9 | KLF5 confirm 61.8 | IEC-6 tox-2 23.1 | IEC-6 tox confirm 29.4
O=C(Nc1ccc(Cl)cc1)Nc1ccccc1Sc1ncc([N+](=O)[O-])s1	none (no result: APP transl inh)
Cc1cccc(C)c1NC(=O)Nc1cccs1	none
O=C(NC(Nc1nc2ccc([N+](=O)[O-])cc2s1)(C(F)(F)F)C(F)(F)F)c1ccccc1Cl	APP transl inh 65.9, Ba/F3 V617F tox 100.1, BaF3 parental 81.0, IEC-6 tox-1 76.2, KLF5 inh 76.8 | KLF5 confirm 87.0 | IEC-6 tox-2 90.5 | IEC-6 tox confirm 96.9
COc1ccccc1NC(=O)CSc1nc2n[nH]c(C)c2c(=N)n1-c1ccccc1Cl	none
Cc1oc2c(c(=O)c1C)C(=O)CC(c1ccccc1)C2 (stereo not drawn)	none
